# The list is not random: actives were taken first. Their share in the collection is about 8.3%.
# MCF10A rerep: A quantitative high throughput screen for small molecules that induce DNA re-replication in MCF 10a normal breast cells | MCF 10A DNA re-replication, Hoechst nuclear intensity, 48 h | Potency, µM (top dose mostly 46.1 µM), most hits filed as activators | 2.9% of 350,000 active | AID 624296, 2012; note: nearly all actives have a fitted effect of over 50% in size
# SW480 rereplic: A quantitative high throughput screen for small molecules that induce DNA re-replication in SW480 colon adenocarcinoma cells | 1.8% of 340,000 active | Potency, µM (top dose mostly 46.1 µM), hits mostly activators | SW480 DNA re-replication, Hoechst DNA content imaging, 48 h; note: nearly all actives have a fitted effect of over 55% in size
#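 250 cells/well; 23 nL cpd via pin tool; 48 hr, 37 C, 5% CO2; Hoechst 40 min; imager read of total nuclear intensity, ex 405/em 500-530 nm.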
# RORg inh: qHTS for inhibitors of ROR gamma transcriptional activity; Nuclear receptor ROR-gamma (Mus musculus), P51450; Drosophila S2 Gal4-RORgamma UAS-luciferase reporter, 20 h; Potency, µM (titrated, usually from 53.6 µM), most hits filed as inhibitors; 5.4% of 310,000 active; AID 2551, 2010; note: nearly all actives have a fitted effect of over 60% in size
# Target sequence (P51450 whole entry, looked up, the tested form may be a part): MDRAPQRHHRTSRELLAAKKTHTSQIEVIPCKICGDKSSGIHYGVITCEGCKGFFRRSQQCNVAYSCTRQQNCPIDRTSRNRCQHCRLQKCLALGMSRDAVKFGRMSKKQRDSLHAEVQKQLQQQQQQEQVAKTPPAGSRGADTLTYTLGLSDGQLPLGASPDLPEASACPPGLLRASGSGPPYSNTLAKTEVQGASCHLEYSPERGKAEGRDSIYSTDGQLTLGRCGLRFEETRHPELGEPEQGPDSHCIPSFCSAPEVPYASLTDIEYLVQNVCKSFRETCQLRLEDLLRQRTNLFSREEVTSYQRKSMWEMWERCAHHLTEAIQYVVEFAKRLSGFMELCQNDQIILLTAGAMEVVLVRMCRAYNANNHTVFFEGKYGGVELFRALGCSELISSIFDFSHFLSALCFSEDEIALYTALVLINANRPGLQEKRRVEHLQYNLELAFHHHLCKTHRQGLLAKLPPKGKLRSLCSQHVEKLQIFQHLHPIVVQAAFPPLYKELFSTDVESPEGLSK
#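 Drosophila S2 cells stably expressing Gal4-DBD/mouse RORγ fusion under metallothionein promoter plus UAS-luciferase; compound 1 h, then 700 uM CuSO4 induction for 20 h at ambient temperature; inhibition read as reduced luminescence.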
# VP16 counter: VP16 counterscreen qHTS for inhibitors of ROR gamma transcriptional activity; Drosophila S2 Gal4-VP16 UAS-luciferase, luminescence, 20 h; 3.5% of 310,000 active; Potency, µM (doses to about 53.6 µM), hits mostly inhibitors; AID 2546, 2010;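 note: Gal4-VP16 expression switched on by copper sulfate through the metallothionein promoter; nearly all actives have a fitted effect of over 50% in size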
# BCR signal inh: qHTS Assay to Find Inhibitors of Chronic Active B-Cell Receptor Signaling. ABC-DLBCL IkBa-CBG/CBR reporter, luminescence ratio, 4 h. Potency, µM (series often up to 46.1 µM), usual class: inhibitors. 0.05% of 340,000 active; active = well fitted inhibition curve with a large enough effect in the signal ratio, with a control signal flat, not every such curve was filed as active; inconclusive = small, poorly fitted or top-dose-only effect, or effect the other way, or a change in a side signal; the % refers to the signal ratio
#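 Concentration-response series (up to 46 uM) were applied to TMD8 dual-reporter cells for 4 h at 37C with doxycycline. Green/red ratio, after filter-overlap correction, defined %Activity; red signal alone was normalised to basal cells and zero luminescence.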
# Giardia killer: Small Molecules that selectively kill Giardia lamblia: qHTS; Giardia lamblia trophozoite viability; activity change, % at 7.66 µM, hits read low; 0.15% of 340,000 active; AID 540267, 2011; in the data active = activity change below about -80%; inconclusive = between about -30% and that limit;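 note: parasites exposed to compound for two days anaerobically before the ATP read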
#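 Media and compound were dispensed first, then trophozoites at 100 cells/well; plates sat 48 hrs at 37 deg C without oxygen before ATP luminescence reagent was added and read after 15-30 min at room temperature.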
# Numbers stand for hits; n = inactive; u = inconclusive; x = no result shown; ! = a repeat was not active; [ ] = another dose, or the depositor's remark. Unless noted, calls come from the whole dose curve; as a rule, active = well fitted curve in the direction sought with a large enough effect; inconclusive = small, poorly fitted or top-dose-only effect, or another doubt; inactive = no such curve, though single readings can be large; an effect the other way counts as inactive or inconclusive.
SMILES,MCF10A rerep,SW480 rereplic,RORg inh,VP16 counter,BCR signal inh,Giardia killer
CCOc1ccccc1NC(=O)CCCN1C(=S)NC(C)(C)CC1C (stereo not drawn),n,n,14.1µM,u,n,n
COCCNc1ncnc2c1cnn2Cc1ccc(Cl)cc1,u,n,n,n,u,n
O=C(OCCSCCOC(=O)C1CC=CCC1)C1CC=CCC1 (stereo not drawn),n,n,x,x,x,n
COc1cccc2sc(N(CCN(C)C)C(=O)/C=C/c3cccs3)nc12,u,n,u,u,u,n
CCOc1ccc(NC(=O)CCC(=O)c2ccc(OC)cc2)cc1,n,n,n,n,n,n
O=C(CSc1nc2ccc(Cl)cc2[nH]1)c1c[nH]c2ccccc12,n,n,n,n,u,n
CCCCNC(=S)Nc1cc([N+](=O)[O-])ccc1C,n,n,11.2µM,u,n,n
COc1cc(CCC(=O)NCc2ccc3c(c2)CCN3C(=O)c2ccccc2)cc(OC)c1OC,x,x,x,x,n,x
NS(=O)(=O)c1ccc(-c2ccc(/C=N/NC(=O)c3ccccc3O)o2)cc1,n,u,3.55µM,17.8µM,u,n
Cn1c(/C(C#N)=C/c2ccncc2)nc2ccccc21,u,18µM,n,n,n,n
CCOC(=O)c1c(-c2ccc3ccccc3c2)csc1NC(=O)CCCC(=O)O,u,n,x,x,u,n
CCN(CC(=O)Nc1ccc2c(c1)CCC2)Cc1nc2ccccc2c(=O)[nH]1,u,n,5µM,n[0.365 µM],n,n
COc1cc(NC(=S)N2CCN(C(c3ccccc3)c3ccccc3)CC2)cc(OC)c1,n,n,4.47µM,n[0.365 µM],u,n
CC(C)(C)C(=O)N1CCN(c2ccc([N+](=O)[O-])cc2Cl)CC1,n,n[9.22 µM],x,x,x,n
CCN1C(=O)[C@@H]2[C@H]3C(=CC[C@H]2C1=O)C(=O)[C@H]1OC1[C@H]3O (stereo partly drawn),x,x,2µM,u,x,x
C[C@@H]1CN([C@@H](C)CO)C(=O)c2cccc(NC(=O)C3CCCCC3)c2O[C@@H]1CN(C)C(=O)NC1CCCCC1,n,n,x,x,u,n
Cc1cc(C)c(S(=O)(=O)/N=C2\C=CC(=O)C(Cl)=C2)c(C)c1,13µM,n,u,n,n,n
Cn1cnc([N+](=O)[O-])c1NC(C)(C)C,n,n,n,n,n,n
O=C1C(Cl)=C(Nc2ccc(O)cc2)C(=O)c2ccccc21,2.9µM,n,u,u,u,n
CC1=NN(C(N)=S)C(=O)C1N=Nc1cccc(Cl)c1 (stereo not drawn),n,n,0.794µM,2µM,u,n
CCc1cc2c(COC(=O)c3cccc(NS(C)(=O)=O)c3)cc(=O)oc2cc1O,9.2µM,n,n,n,n,n
CC1=NN(C(C#N)c2ccc(F)cc2)C(c2ccccc2)C1 (stereo not drawn),n,u,u,n,n,n
CC1=NN(C(N)=S)C(=O)C1N=Nc1ccccc1O (stereo not drawn),n,n,n,n,n,n
Cc1nn2c(NCc3ccccn3)cc(C(C)C)nc2c1-c1ccccc1,u,u,0.089µM,0.63µM,n,n
Cc1ccc(S(=O)(=O)N2CCCCC2CCNC(=O)C(=O)NCCc2ccco2)cc1 (stereo not drawn),3.7µM,6.5µM,x,x,n,n
SMILES,MCF10A rerep,SW480 rereplic,RORg inh,VP16 counter,BCR signal inh,Giardia killer
COc1ccc(NC(=S)N=Nc2c(O)[nH]c3ccccc23)cc1,n,n,1.3µM,3.5µM,u,n
C/C(=N/NC(=O)c1ccc(Br)s1)c1ccncc1,n,n,n,n,u,n
O=C(/C=C/c1ccc(Br)cc1)c1ccco1,u,u,u,11.2µM,u,n
Nc1ccccc1C(=O)/C=C/c1ccc2c(c1)OCO2,u,18µM,u,u,u,n
O=C(Cc1cccc(NC(=O)C2CCN(C(=O)C3CCCC3)CC2)c1)Nc1cccc(C(=O)N2CCCCC2)c1,u,u,x,x,x,n
Cc1ccc(C)c(NC(=S)N2CCN(c3ccccn3)CC2)c1,n,n,13µM,u,n,n
CC(=O)Nc1ccc(NC(=O)Cc2ccc(-c3ccccc3)cc2)cc1,n,n,n,n,u,n
Nc1nc2c(ncn2[C@@H]2O[C@H](CO)[C@@H](O)[C@H]2O)c(=O)[nH]1,x,x,n,n,x,x
CCN(C[C@H]1N[C@@](C)(C(=O)OC)[C@H]2C(=O)N(Cc3ccccc3)C(=O)[C@@H]12)C(=O)C1CCCCC1,n,1.5µM,x,x,n,n
COc1ccc(Nc2nc3ccc(Cl)cc3nc2-n2nc(C)cc2C)cc1,x,x,x,x,n,x
NC(=O)c1c(NC(=S)Nc2ccccc2)sc2c1CCCC2,n[9.22 µM],n,n,u,u,n
O=C(CNCc1ccccc1)Nc1ccc(F)cc1,n,n,n,n,n,n
COc1cccc(NC(=S)N(CCc2ccc(OC)c(OC)c2)Cc2ccccn2)c1,n,n[1.84 µM],u,n,u,n
COc1cccc(NC(=S)NNC(=O)Cn2nc([N+](=O)[O-])cc2C)c1,n,n,n,n[10 µM],u,n
O=C(CCCc1ccccc1)NC1CC(=O)N(c2ccc(F)cc2)C1 (stereo not drawn),x,x,x,x,n,x
COc1cc2c(c(OC)c1OC)-c1ccc(NC(=O)c3ccc(F)cc3)c(=O)cc1[C@@H](NC(C)=O)CC2,3.3µM,u,n,n,u,n
COc1ccc(N2CCN(C(=O)NC(=O)c3ccccc3)CC2)cc1,n,n,n,n,n,n
Cc1ccc(-c2nnc(OCC3CCCO3)c3ccccc23)cc1 (stereo not drawn),u,n,n,n,u,n
COC(=O)N/N=C/c1cn(Cc2ccccc2F)c2ccccc12,u,n[9.22 µM],n,n,u,n
CCOC(=O)C1C(C(=O)OC)=C(C2=CCCCC2)c2ccccc2N1S(=O)(=O)C(F)(F)F (stereo not drawn),u,n,n,n,n,n
Cc1ccc(SCc2nc(-c3ccccc3)no2)cc1,n,n,n,n,u,n
COc1cc2ncnc(NCc3ccccc3)c2cc1OC,6.5µM,n,n,n,n,n
Cc1c(-c2ccccc2)[nH]n2c(=O)c3c(nc12)CCCC3,n,u,n,u,u,n
CSc1ccc(CN(C)C(=O)COc2ccc(C(=O)c3ccccc3)cc2)cc1,13µM,u,n,n,u,n
O=[N+]([O-])c1cc(S(=O)(=O)NC2=NCCCCC2)ccc1NCC1CCCCC1,n,n,u,n,n,n
SMILES,MCF10A rerep,SW480 rereplic,RORg inh,VP16 counter,BCR signal inh,Giardia killer
O=C(/C=C/c1ccc(Cl)cc1)NC(=S)Nc1ccccc1C(=O)O,u,16µM,n,n,u,n
CC(C)Oc1ccc(CNC(=O)C2CCN(Cc3cc4ccccc4n3Cc3ccccc3)CC2)cc1,x,x,x,x,n,x
CNC(=S)Nc1ccc(Br)cc1,n,n,35µM,n,n,n
COc1ccc(NC(=O)CN(C)C(=O)Cn2c(=O)oc3ccccc32)cc1,n,n,x,x,u,n
Cc1c(N2CCCC2)cc2c(c1N)C(C)(C)CC2(C)C,u,n,n,n,n,n
CN(C)CCCOc1c2ccccc2n(Cc2ccccc2)[n+]1[O-],x,x,n,n,x,x
CN(C)CCCn1c(-c2ccccc2)nc(=S)c2c1CCCC2,n[0.0737 µM],3.3µM,n,n,n,n

# High-throughput results from PubChem BioAssay.
